# Shown are actives, neighbours in structure and some others; about 2.1% of the full set was active somewhere.
# KKLEB cytotox – cytotoxicity in KKLEB CF airway cells, primary screen, cytotoxicity control for CF NF-kB inhibitor project, cell-based, uHTS, fluorescence assay plates; KKLEB CF airway cells viability, ATPlite luminescence, overnight; hits give low values; cells stimulated with P. aeruginosa culture filtrate; activity change (cytotoxicity), % at 5 µM; actives 0.36% (n = 360,000); AID 602141, 2011;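 active = corrected activity change at or below -50% at 5 µM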
# CF NFkB block – inhibitors of PAF-induced NF-kB signaling, primary screen, cell-based, GFP fluorescence, uHTS | KKLEB NF-kB-GFP reporter, GFP fluorescence overnight | inhibition, % at 5 µM | actives 0.86% (n = 360,000) | AID 588850, 2011;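 active = at least 50% inhibition at 5 µM, scaled per plate between neutral and stimulator controls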;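 note: PAF is a Pseudomonas aeruginosa culture filtrate used as stimulus; plate controls were PAF-stimulated DMSO wells for no effect and unstimulated DMSO wells for full effect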
# HIF-2a inh – HIF-2a reporter inhibitors, primary screen, luminescence, 786-0 RCC cells | inhibition, % at 18.8 µM | 786-0 RCC cells HIF-2a reporter, luciferase luminescence, overnight | actives 0.72% (n = 360,000) | AID 624352, 2012;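 active = inhibition of the luminescence signal of 40% or more relative to plate controls, in a single-dose primary screen at 18.75 µM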
# EWS-Fli inh – EWS/Fli-driven NR0B1 reporter inhibitors, primary screen, A673 cells, NR0B1 luciferase, luminescence, MLPCN library. AID 651661, 2012. inhibition, % at 12.6 µM. actives 0.67% (n = 350,000). viability-normalised;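 active = mean inhibition of at least 50% after viability correction, with every replicate also passing that limit; inconclusive = mean reaches 50% but only one of two replicates passes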;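 note: firefly luciferase signal divided by Alamar Blue viability fluorescence both relative to DMSO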
# PAX8 inh HTS – inhibitors of PAX8-driven TPO luciferase reporter, primary screen, RMG-I cells, single concentration | SteadyGlo, 24 h | inhibition, % at 12.6 µM | actives 1.2% (n = 360,000);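 active = mean replicate inhibition at least 60% with every replicate also reaching 60%; inconclusive = only one of the two criteria is met; inactive = mean below 60% and not all replicates reaching 60%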;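 note: luciferase light reporting Pax8 driven TPO promoter activity; plate controls were median of neutral control wells for no effect and mitoxantrone controls for full effect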
# DNA binder FP – DNA binders by acridine orange displacement, dose response, counter-screen for EWS/Fli inhibitor project, biochemical, fluorescence polarization, cherry-pick | shares compounds with EWS-Fli inh | actives 2% (n = 640) | AID 720586, 2013 | AC35, µM (highest dose often 68 µM), inactives show top-dose activity change, negative = DNA binding | salmon sperm DNA acridine orange fluorescence polarization;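 active = fitted curve reaches a 35% signal fall AC35 below twice the sample's top valid tested dose, actives reach about 48 µM in these data; inactive = the rest, including activity in the rising direction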;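 note: lower polarization ratio signals compound binding to DNA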
# * marks the source's active call; other numbers are inactive results; ? = inconclusive; . = not tested or not shown; ! = a repeat was not active; [ ] = another dose, or the depositor's remark.
SMILES,KKLEB cytotox,CF NFkB block,HIF-2a inh,EWS-Fli inh,PAX8 inh HTS,DNA binder FP
Cc1ccc(C(C(=O)NCc2ccco2)N(C(=O)CNC(=O)c2cccs2)c2c(C)cc(C)cc2C)cc1 (stereo not given),-34,28,6,55*,.,8%
O=S(=O)(c1ccc(F)cc1)N1C[C@H]2[C@@H](c3ccccc31)[C@H](CO)N2Cc1ccccc1Cl,.,.,.,60*,109*,-5%
O=C(NCCc1ccccc1)[C@H]1[C@H](CO)[C@H]2Cn3c(cccc3=O)[C@@H]1N2C(=O)C1CC1,.,.,.,2,.,.
C[C@@H]1CN([C@@H](C)CO)C(=O)Cc2cc(N(C)C)ccc2O[C@H]1CN(C)Cc1ccc(C(=O)Nc2ccccc2N)cc1,.,.,.,60*,77*,-2%[60 µM]
Cc1ccc(N=C2NC(=O)/C(=C\c3cccs3)S2)cc1C,-10,29,-213,58*,-64,2%
COC(=O)C[C@@H]1CC[C@@H]2[C@H](COc3ccc(NC(=O)Nc4ccc(C#N)cc4)cc3C(=O)N2C)O1,.,.,.,53*,-15,-2%
C[C@@H]1CN([C@H](C)CO)S(=O)(=O)c2ccc(C#CC(C)(C)O)cc2O[C@H]1CN(C)Cc1ccc(-c2ccccc2)cc1,.,.,.,58*,.,-15%
CN(C)c1ccc(C=c2c3ccccc3n3c2c2c([n+]3C)CCCC2)cc1,7,-139,93*,53*,91*,6.5µM*
C[C@@H]1CN([C@H](C)CO)C(=O)c2cccc(NC(=O)CCCCCC(=O)Nc3ccccc3N)c2O[C@H]1CN(C)C(=O)Nc1ccc2c(c1)OCO2,.,.,.,.,11,.
O=C(C[C@@H]1CC[C@@H]2[C@H](COC[C@@H](O)CN2S(=O)(=O)c2ccc(F)cc2)O1)NCc1ccc(Cl)c(Cl)c1,.,.,.,76*,21,-16%
COc1ccc(S(=O)(=O)Nc2ccc3c(c2)CC(=O)N([C@H](C)CO)C[C@H](C)[C@@H](CN(C)CC2CCCCC2)O3)cc1,.,.,.,50,.,.
O=C(NCC(c1ccco1)N1CCc2ccccc21)C(=O)Nc1ccccc1F (stereo not given),4,-19,-22,-5,-10,.
Nc1nc(N)c2c(ccc3nccc32)[nH]1,6,-34,16,56*,16,-12%
COc1ccc(NS(=O)(=O)c2cc(NC(=O)CNC(=O)c3cccc(OC)c3)ccc2C)cc1,-1,-24,26,63*,8,2%
Cc1noc(C)c1NC(=O)Nc1ccc2c(c1)C(=O)N([C@H](C)CO)C[C@H](C)[C@@H](CN(C)Cc1ccncc1)OCCCC[C@H](C)O2,.,.,.,-9,-4,.
Cc1ccc(N2C(=O)c3cccc4c(N)ccc(c34)C2=O)c2cccnc12,-10,-114,8,60*,?,-6%
CC(C)[C@@H](C)NC(=O)N(C)C[C@@H]1OCc2ccccc2-c2ccccc2C(=O)N([C@@H](C)CO)C[C@H]1C,.,.,.,-8,-28,.
O=C1Nc2ccccc2C1=Nc1ccccc1-c1ccccc1,7,10,13,55*,9,-5%
CO[C@@H]1CN(C)C(=O)c2ccc(NS(=O)(=O)c3ccc(C)cc3)cc2OC[C@H](C)N(C(=O)NC(C)C)C[C@@H]1C,.,.,.,-1,.,.
C[C@@H]1CN([C@@H](C)CO)C(=O)c2cc(Br)cnc2O[C@H]1CN(C)Cc1ccccn1,.,.,.,-7,.,.
C[C@H](O)C#Cc1ccc2c(c1)O[C@@H](CN(C)Cc1ccc(-c3ccccc3)cc1)[C@H](C)CN([C@@H](C)CO)S2(=O)=O,-17,36,-2,67*!,87*,-9%
CCOc1ccc(C(c2c(NC(=O)c3ccccc3)sc(C)c2C)N2CCN(CCO)CC2)cc1 (stereo not given),6,-1,-55,80*,4,-14%
N#CC(=C1C=CC(=NO)C(Cl)=C1)c1ccccc1,-6,50*,-46,51*,73*,-2%
COc1ccc(S(=O)(=O)Nc2cccc3c2O[C@@H](CN(C)S(=O)(=O)c2ccc(OC)cc2)[C@@H](C)CN([C@@H](C)CO)C3=O)cc1,.,.,.,.,12,.
C[C@@H]1CN([C@H](C)CO)C(=O)c2cc(NC(=O)NC3CCCCC3)ccc2O[C@@H]1CN(C)Cc1ccccc1,.,.,.,1,-1,.
SMILES,KKLEB cytotox,CF NFkB block,HIF-2a inh,EWS-Fli inh,PAX8 inh HTS,DNA binder FP
Oc1c(C(c2ccc(Cl)cc2)N2CCCC2)cc(Cl)c2cccnc12 (stereo not given),-26,31,25,53*,70*,-2%
CCNC(=O)NC(=O)COC(=O)CCCc1nc2ccccc2s1,-6,-3,5,-5,2,.
Cc1c(N=Cc2cc(Br)cc(Br)c2O)cccc1C(=O)O,23,23,-5,74*,-13,-7%
OC[C@H]1O[C@@H](n2cnc3c(NCc4ccco4)ncnc32)[C@H](O)[C@@H]1O,-26,41,-126,80*,100*,-10%
CN(C)C(=O)c1cccc(-c2ccc(C3[C@@H]4CN(Cc5nccs5)C[C@H]3N4)cc2)c1 (stereo not given in full),.,.,.,59*!,-9,-3%
O=C1c2ccccc2C(=O)c2cc(N3CCCCC3)ccc21,-63*,-123,-10,83*,9,-10%
COc1ccc(CN(C)C[C@H]2Oc3ccc(NC(=O)CCCCCC(=O)Nc4ccccc4N)cc3CC(=O)N([C@H](C)CO)C[C@H]2C)cc1,.,.,.,56*,.,-4%[56 µM]
C[C@@H]1CCCCO[C@@H](CN(C)Cc2ccc(C(=O)O)cc2)[C@H](C)CN([C@H](C)CO)C(=O)c2cc(NC(=O)CCC(F)(F)F)ccc2O1,.,.,.,3,.,.
O=C(C[C@@H]1CC[C@@H]2[C@H](COC[C@@H](O)CN2S(=O)(=O)c2ccccc2)O1)NCCN1CCCCC1,.,.,.,-1,0,.
CO[C@@H]1CN(C)C(=O)c2cc(NC(=O)c3nc4ccccc4s3)ccc2OC[C@@H](C)NC[C@H]1C,.,.,.,-18,5,.
O=c1[nH]c(=O)n([C@H]2C[C@H](O)[C@@H](CO)O2)cc1C(F)(F)F,9,-4,8,57*,-12,-3%
CC1(C(=O)Nc2ccc3c(c2)OCO3)Cc2c(-c3ccc4c(c3)OCO4)ccnc2O1 (stereo not given),-18,26,8,-23,.,.
COC(=O)C[C@@H]1CC[C@@H]2[C@H](COc3ccc(NC(=O)Nc4cccc(C#N)c4)cc3C(=O)N2C)O1,.,.,.,65*,-23,1%
CC1(C)N=C(N)N=C(N)N1c1ccc(OCCCOc2ccccc2)c(Cl)c1,-7,9,34,59*,71*,-3%
Cc1ccccc1N(C(=O)c1snc(C(N)=O)c1N)C(C(=O)NCc1ccccc1)c1ccc(O)cc1 (stereo not given),3,15,21,25,37,.
CCCNC(=O)N(C)C[C@@H]1Oc2cc(C3=CCCCC3)ccc2S(=O)(=O)N([C@@H](C)CO)C[C@@H]1C,.,.,.,0,16,.
CCCNC(=O)N1C[C@@H](C)[C@H](OC)CN(C)C(=O)c2cc(NC(=O)C3CCC3)ccc2OC[C@H]1C,.,.,.,4,.,.
COc1ccc2c3c(n(C)c2c1)[C@H](CO)N(C(=O)CC1CC1)CC31CCN(C(=O)NC(C)C)CC1,.,.,.,0,-6,.

# Screening data as filed in PubChem.
